Compounds without any hit were thinned out: in the full panel of roughly 79,000, 15% have a hit. Calls of active or inactive are those of the source. No stated cut-off is given here; in the data, active means growth inhibition above about 70%; inactive means the rest.
Legend:
[1] = NCI Yeast Anticancer Drug Screen. Data for the wt1 strain (AID 149);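 further: 0% = growth of vehicle-treated wt1 cultures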; settings: S. cerevisiae wt1 strain (SPY 50644) growth inhibition, hits give high values
Summary of the method: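 Growth inhibition read against vehicle controls after compound exposure of the wt1 yeast strain.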

[2] = NCI Yeast Anticancer Drug Screen. Data for the rad50EPP+ strain (AID 151);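 further: 0% = growth of vehicle-treated control cultures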; settings: S. cerevisiae rad50 mutant strain, hits give high values
Summary of the method: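 Measured: growth inhibition of rad50EPP+ yeast. Reference: vehicle-treated controls. Screen uses strains with defined genetic alterations in DNA damage repair or cell cycle control.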

[3] = NCI Yeast Anticancer Drug Screen. Data for the mgt1 strain (AID 153); settings: S. cerevisiae mgt1 mutant growth inhibition, hits give high values
Summary of the method: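 Compounds were applied to mgt1 mutant yeast, and growth was then compared against vehicle-treated control cultures to give percent inhibition.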

[4] = NCI Yeast Anticancer Drug Screen. Data for the rad50 strain (AID 155);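 further: 0% = growth of vehicle-only cultures of the same strain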; settings: S. cerevisiae rad50 strain growth inhibition, hits give high values
Summary of the method: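 Readout: growth inhibition relative to vehicle-treated cultures. Compound exposure was carried out in a genetically defined yeast strain deficient in DNA damage repair.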

[5] = NCI Yeast Anticancer Drug Screen. Data for the mec2-1 strain (AID 157); settings: S. cerevisiae mec2-1 strain, hits give high values
Summary of the method: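 Compounds were applied to mec2-1 yeast cells. Their growth was then compared with that of vehicle-treated cultures to give growth inhibition.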

[6] = NCI Yeast Anticancer Drug Screen. Data for the rad14 strain (AID 159);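 further: 0% = growth of vehicle-treated control cultures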; settings: S. cerevisiae rad14 strain growth inhibition, hits give high values
Summary of the method: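 Growth inhibition vs vehicle controls; genetically altered yeast strain (DNA damage repair defect) treated with test compounds.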

[7] = NCI Yeast Anticancer Drug Screen. Data for the sgs1 mgt1 strain (AID 161);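 further: 0% = growth of cultures given vehicle only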; settings: S. cerevisiae sgs1 mgt1 strain, hits give high values
Summary of the method: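 This yeast growth screen uses a strain with defined DNA-repair lesions; compound-treated growth is compared with vehicle-treated growth.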

[8] = NCI Yeast Anticancer Drug Screen. Data for the CLN2oe strain (AID 163);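 further: 0% = growth of vehicle-only control cultures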; settings: S. cerevisiae CLN2oe strain, hits give high values
Summary of the method: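 Cells of an engineered yeast line with disturbed cell-cycle regulation are treated with compound. Inhibition of growth is then calculated relative to the vehicle-treated reference.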

[9] = NCI Yeast Anticancer Drug Screen. Data for the cln2 rad14 strain (AID 165);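 further: 0% = growth equal to vehicle treated cultures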; settings: S. cerevisiae cln2 rad14 strain, hits give high values
Summary of the method: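 Strain: cln2 rad14 yeast, altered in cell cycle control and DNA damage repair. Read-out: growth inhibition vs vehicle.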

[10] = NCI Yeast Anticancer Drug Screen. Data for the bub3 strain (AID 167); settings: S. cerevisiae bub3 mutant strain, hits give high values
Summary of the method: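 Readout: yeast growth inhibition, expressed relative to vehicle-only wells. The test organism is a mutant strain from a panel with lesions in DNA repair or checkpoint genes.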

[11] = NCI Yeast Anticancer Drug Screen. Data for the wt2 strain (AID 169);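 further: 0% = growth of vehicle-treated yeast cultures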; settings: S. cerevisiae wt2 strain growth inhibition, hits give high values
Summary of the method: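 Growth of compound-treated yeast is measured and expressed as inhibition relative to vehicle-only controls.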

[12] = NCI Yeast Anticancer Drug Screen. Data for the mlh1 strain (AID 171);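 further: 0% = growth of vehicle-treated control cultures of the same strain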; settings: S. cerevisiae mlh1 strain growth inhibition, hits give high values
Summary of the method: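 Test agents were incubated with yeast bearing a defined DNA damage repair or cell cycle control alteration; values are growth inhibition normalised to vehicle-treated cultures.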

[13] = NCI Yeast Anticancer Drug Screen. Data for the mlh1 rad18 strain (AID 175); settings: S. cerevisiae mlh1 rad18 strain growth inhibition, hits give high values
Summary of the method: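 A repair-deficient yeast strain is exposed to test compound, and growth is scored relative to vehicle-treated controls.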

[14] = NCI Yeast Anticancer Drug Screen. Data for the rad18 strain (AID 177); settings: S. cerevisiae rad18 mutant growth inhibition, hits give high values
Summary of the method: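 DNA-repair-defective yeast; compound treatment; growth inhibition scored against vehicle.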

[15] = NCI Yeast Anticancer Drug Screen. Data for the sgs1 strain (AID 173);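 further: 0% = growth of vehicle-only control cultures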; settings: S. cerevisiae sgs1 mutant, hits give high values
Summary of the method: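 Strain with an altered DNA repair or cell cycle pathway exposed to compound. Growth then measured. Value = inhibition versus vehicle control.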

[16] = at 5.0 µM (retest, dose inferred, filed as 0.5)
[17] = at 50.0 µM (retest, dose inferred, filed as 5.0)

Measured: growth inhibition

CN(C)c1ccc(/C=C/c2ccnc3ccc4ccccc4c23)cc1
active: [4]; at 100.0 µM 70% | [5]; at 33.0 µM 82% | [5]; at 100.0 µM 82% | [6]; at 33.0 µM 83% | [6]; at 100.0 µM 80% | [7]; [17] 76% | [7]; at 50.0 µM 91.4% | [10]; at 33.0 µM 83% | [10]; at 50.0 µM 70% | [10]; at 100.0 µM 79% | [13]; at 50.0 µM 72% | [14]; at 11.0 µM 75% | [14]; at 33.0 µM 84% | [14]; at 100.0 µM 75%
inactive: [1]; at 1.2 µM -6% | [1]; at 3.7 µM -9% | [1]; at 11.0 µM -6% | [1]; at 33.0 µM 34% | [1]; at 100.0 µM 48% | [2]; at 1.2 µM 2% | [2]; at 3.7 µM 8% | [2]; at 11.0 µM 15% | [2]; at 33.0 µM 4% | [2]; at 100.0 µM -14% | [3]; at 1.2 µM -3% | [3]; at 3.7 µM -2% | [3]; at 11.0 µM 45% | [3]; at 33.0 µM 69% | [3]; at 100.0 µM 58% | [4]; at 1.2 µM -7% | [4]; at 3.7 µM 3% | [4]; [16] 9% | [4]; at 11.0 µM 30% | [4]; at 33.0 µM 67% | [4]; [17] -7% | [4]; at 50.0 µM 69% | [5]; at 1.2 µM -7% | [5]; at 3.7 µM -7% | [5]; [16] -7% | [5]; at 11.0 µM 4% | [5]; [17] -18% | [5]; at 50.0 µM 27.3% | [6]; at 1.2 µM -5% | [6]; at 3.7 µM -4% | [6]; at 11.0 µM 28% | [7]; [16] -2% | [8]; at 1.2 µM -11% | [8]; at 3.7 µM -16% | [8]; at 11.0 µM -15% | [8]; at 33.0 µM 2% | [8]; at 100.0 µM 55% | [9]; [16] -14% | [9]; [17] 22% | [9]; at 50.0 µM 6.65% | [10]; at 1.2 µM -6% | [10]; at 3.7 µM -8% | [10]; [16] -4% | [10]; at 11.0 µM 6% | [10]; [17] 3% | [11]; at 1.2 µM -6% | [11]; at 3.7 µM -5% | [11]; at 11.0 µM 50% | [11]; at 33.0 µM 61% | [11]; at 100.0 µM 51% | [12]; at 1.2 µM -8% | [12]; at 3.7 µM 0% | [12]; at 11.0 µM 45% | [12]; at 33.0 µM 67% | [12]; at 100.0 µM 68% | [13]; [16] -3% | [13]; [17] 37% | [14]; at 1.2 µM 2% | [14]; at 3.7 µM 20%

c1cc(Nc2ccc3c(c2)OCO3)c2cc(C3CCCCC3)ccc2n1
active: [3]; at 100.0 µM 85% | [4]; at 50.0 µM 99.3% | [4]; at 100.0 µM 73% | [5]; at 50.0 µM 99.5% | [5]; at 100.0 µM 72% | [6]; at 100.0 µM 78% | [7]; at 50.0 µM 99.2% | [9]; at 50.0 µM 98.7% | [10]; [17] 98% | [10]; at 50.0 µM 98.6% | [10]; at 100.0 µM 74% | [11]; at 100.0 µM 81% | [12]; at 100.0 µM 82% | [15]; at 100.0 µM 86% | [13]; [17] 73% | [13]; at 50.0 µM 99.5% | [14]; at 100.0 µM 85%
inactive: [1]; at 1.2 µM 0% | [1]; at 3.7 µM 0% | [1]; at 11.0 µM -4% | [1]; at 33.0 µM -6% | [1]; at 100.0 µM 34% | [2]; at 1.2 µM 1% | [2]; at 3.7 µM -2% | [2]; at 11.0 µM -2% | [2]; at 33.0 µM -3% | [2]; at 100.0 µM 23% | [3]; at 1.2 µM -2% | [3]; at 3.7 µM -4% | [3]; at 11.0 µM -3% | [3]; at 33.0 µM -6% | [4]; at 1.2 µM 19% | [4]; at 3.7 µM -14% | [4]; [16] 4% | [4]; at 11.0 µM 5% | [4]; at 33.0 µM 5% | [4]; [17] 48% | [5]; at 1.2 µM -3% | [5]; at 3.7 µM -2% | [5]; [16] -8% | [5]; at 11.0 µM -4% | [5]; at 33.0 µM -2% | [5]; [17] 23% | [6]; at 1.2 µM 5% | [6]; at 3.7 µM 5% | [6]; at 11.0 µM 7% | [6]; at 33.0 µM 15% | [7]; [16] 0% | [7]; [17] 46% | [9]; [16] 40% | [9]; [17] 46% | [10]; at 1.2 µM -1% | [10]; at 3.7 µM -3% | [10]; [16] 10% | [10]; at 11.0 µM -2% | [10]; at 33.0 µM 8% | [11]; at 1.2 µM 0% | [11]; at 3.7 µM -1% | [11]; at 11.0 µM -2% | [11]; at 33.0 µM 0% | [12]; at 1.2 µM -1% | [12]; at 3.7 µM -1% | [12]; at 11.0 µM -2% | [12]; at 33.0 µM 2% | [15]; at 1.2 µM -1% | [15]; at 3.7 µM -2% | [15]; at 11.0 µM -7% | [15]; at 33.0 µM 5% | [13]; [16] 7% | [14]; at 1.2 µM -3% | [14]; at 3.7 µM -7% | [14]; at 11.0 µM -14% | [14]; at 33.0 µM -16%
